Consider 40 compounds from PubChem BioAssay (Tox21).

Records with an inconclusive call do not appear. A call without a number means that no potency is given here. Values without a mark were called inactive. Calls of active or inactive are those of the source. Calls come from the whole dose curve; as a rule, active = well fitted cell-killing curve with a large enough effect in the repeat runs; inconclusive = weak or mixed curves, or effect the other way; inactive = flat fitted curve, though single readings scatter.
Potency is the fitted concentration of half-maximal effect.

A short description of this assay: cAMP Responsive Elements (CRE) small molecule antagonists, cell-based qHTS assay: qHTS cell viability counter screen (AID 2060913). Note: nearly all actives have a fitted effect of over 40% in size. To be noted: CRE-bla HEK293T viability, CellTiter-Glo luminescence, 5 h; series mostly up to 92.4 µM. The essentials: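 Viability of NKH477-stimulated (0.25 uM final) CRE-bla HEK293T cells is measured by CellTiter-Glo luminescence following 3 hrs compound exposure at 37 C.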
Consider `CN1CCN(c2c(F)cc3c(=O)c(C(=O)O)cn4c3c2OCN4C)CC1`, for which the viability change, negative = cytotoxic is 3.45% [at 18.9 µM].

On to `NC(=O)C1CO1` (stereo not given), for which the Potency result was “inactive”.

In the case of `CC(C)CO`, the Potency result was “inactive”.

Consider `C=CCCCC`, for which the Potency entry is “inactive”.

Turning to `CCn1nc(Cc2ccccc2)cc1C1CCN(C[C@H]2C[C@H](N(C)[C@@H](C(=O)O)C(C)C)C[C@@H]2c2cccc(F)c2)CC1`, the Potency entry was “inactive”.

For the compound `CCCCCCOC(=O)c1ccccc1O`, the Potency result is “inactive”.

`COC(C(=O)O)c1ccccc1` (stereo not given): the Potency entry is “inactive”.

As for `CCN1CCCC1CN` (stereo not given), the Potency result is “inactive”.

Take `COC(=O)Nc1nc2ccc(Sc3ccccc3)cc2[nH]1`: the Potency entry is “inactive”.

As for `C1COC(NC(C2CC2)C2CC2)=N1`, the Potency result was “inactive”.

Take `C[C@@H]1C[C@H]2[C@@H]3CCC4=CC(=O)C=C[C@]4(C)[C@@]3(F)[C@@H](O)C[C@]2(C)[C@H]1C(=O)CO`: the Potency result was “inactive”.

For the compound `CCC(=O)O[C@]1(C(=O)COC)[C@@H](C)C[C@H]2[C@@H]3CCC4=CC(=O)C=C[C@]4(C)C3(F)[C@@H](O)C[C@@]21C` (stereo not given in full), the Potency result was “inactive”.

With `CC(C)CC(=O)OCc1ccccc1`, the Potency entry is “inactive”.

On to `O=c1[nH]c(=O)n([C@H]2C[C@H](O)[C@@H](CO)O2)cc1F`, for which the Potency entry was “inactive”.

Consider `C1CCCC1`, for which the Potency result is “inactive”.

With `CC[C@H]1CC[C@H](NCc2cc3c(cc2OC)[C@H]2C[C@H]2C(=O)N3C)[C@H](c2ccccc2)N1`, the Potency result was “inactive”.

Regarding `O=S(c1cc(Cl)cc(Cl)c1O)c1cc(Cl)cc(Cl)c1O`, the Potency entry was “inactive”.

For the compound `COc1ccc(C(=O)NCc2ccc(OCCN(C)C)cc2)cc1OC`, the Potency entry was “inactive”.

For `COc1cc(C=C2CCC/C(=C\c3ccc(O)c(OC)c3)C2=O)ccc1O`, the Potency result was “inactive”.

Take `NC(=O)NC1N=C([O][Al])NC1=O` (stereo not given): the Potency result is “inactive”.

As to `C=CC(C)CCC=C(C)C` (stereo not given), the Potency entry was “inactive”.

For the compound `CCCC(C)C(=O)O` (stereo not given), the Potency entry was “inactive”.

For the compound `CCC(C)COC(C)=O` (stereo not given), the Potency result is “inactive”.

For `COC(=O)[C@H]1[C@H]2C[C@@H]3c4[nH]c5cc(OC)ccc5c4CCN3C[C@H]2C[C@@H](OC(=O)COc2ccc(OC)cc2)[C@@H]1OC`, the Potency result is “inactive”.

For `Clc1cc(Cl)c2c(c1)N=C1CCCCCN1C2`, the Potency entry was “inactive”.

Turning to `CC(=O)/C=C/C1C(C)=CCC(C)C1(C)C` (stereo not given), the Potency result was “inactive”.

In the case of `COc1ccc(CCN2CCC(Nc3nc4ccccc4n3Cc3ccc(F)cc3)CC2)cc1`, the Potency was 35.1 µM (active).

Take `C=CCCCCCCCCCC`: the Potency result is “inactive”.

For `CC1=CCC2C(C1)C2(C)C` (stereo not given), the Potency result is “inactive”.

Take `CC(C)[N+](C)(C)CC(O)COc1cccc2ccccc12` (stereo not given): the Potency result is “inactive”.

Consider `OCC(F)(F)F`, for which the Potency result was “inactive”.

On to `CC=O`, for which the Potency was 63.9 µM (active).

For the compound `CC(C)OC(=O)CCCCC(=O)OC(C)C`, the Potency entry was “inactive”.

For `CC(CC(=O)Cl)CC(C)(C)C` (stereo not given), the Potency entry was “inactive”.

For `CC(C)[C@H](N)C(=O)OCCOCn1cnc2c(=O)[nH]c(N)nc21`, the Potency entry was “inactive”.

`NC(=O)NNc1ccccc1`: the Potency entry is “inactive”.

`Cc1c(Cn2ccnc2)c2ccccc2n1CCC(=O)O`: the Potency result was “inactive”.

On to `CCCC(C)CO` (stereo not given), for which the Potency result was “inactive”.

Regarding `NC1CCN(c2cccc(Cl)n2)CC1`, the Potency result was “inactive”.

On to `CCCCNC(=O)NCCCC`, for which the Potency result was “inactive”.
